This note sets out measurements from PubChem BioAssay.

Activity calls are given as the source filed them.

Assay [1] in a line: small molecules captured by biotinylated probe aFSTL3 – biochemical, small-molecule microarray, fluorescence 635/667, stem cell growth factor project, primary screen (AID 1064).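 Also: measures binding of the biotinylated anti-FSTL3 antibody to printed compounds.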 The conditions noted are these: higher = more signal.
Assay [2] in a line: binders from COS7 lysate, DM2A8 probe, primary screen, torsin A project, cell lysate, small-molecule microarray, fluorescence 635/667 (AID 1065). The conditions noted are these: higher = more signal, COS7 lysate expressing mutant human TOR1A.
Assay [3] can be described thus: small molecules captured by biotinylated probe aFGF2 – biochemical, small-molecule microarray, fluorescence 635/667, stem cell growth factor project, primary screen (AID 1067).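 Also: measures binding of biotinylated aFGF2 protein to printed compounds on slides; z-score merges feature fluorescence and signal-to-noise across triplicate slides.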 The conditions noted are these: higher = more signal.
A short description of assay [4]: small molecules captured by biotinylated probe aFGF10 – biochemical, small-molecule microarray, fluorescence 635/667, stem cell growth factor project, primary screen (AID 1071).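 Also: score merges 667 nm spot intensity and signal to noise from triplicate slides.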 The conditions noted are these: higher = more signal.
Assay [5] concerns the target Neurogenic locus notch homolog protein 2 (Homo sapiens) (UniProt Q04721). The assay is described as follows: small molecules binding Notch2 protein – biochemical, small-molecule microarray, 635 nm fluorescence, stem cell growth factors, primary screen (AID 1073). The conditions noted are these: higher = more signal.
Assay [6] addresses Pro-neuregulin-1, membrane-bound isoform (Homo sapiens) (UniProt Q02297). The assay is described as follows: small molecules binding neuregulin-1 protein – biochemical, small-molecule microarray, fluorescence 635/667, psychiatric disease protein project, primary screen (AID 1075).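 Also: score combines 667 nm spot fluorescence with signal to noise.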 The conditions noted are these: NRG1 binding, 635 nm fluorescence, higher = more signal.
The subject of assay [7] is Neuregulin-1 EGF-like domain. Description: small molecules binding NRG1 EGF domain – biochemical, small-molecule microarray, 635 nm fluorescence, primary screen (AID 1081).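 Also: binding of the protein to compounds printed on small-molecule microarray slides.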 The conditions noted are these: higher = more signal.
Assay [8] can be described thus: FRG1 expression reporter modulators in myotubes – cell-based, C2C12 myotubes, firefly/Renilla luciferase, luminescence, FRG1 inhibition for FSHD, primary screen (AID 1084). The conditions noted are these: FRG1 promoter luciferase, higher = more signal, called active from +8 up or from −8 down.
Assay [9] is described as follows: small molecules captured by biotinylated probe aFST – biochemical, small-molecule microarray, fluorescence 635/667, stem cell growth factor project, primary screen (AID 1086).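 Also: score merges 667 nm fluorescence with signal-to-noise of each printed compound spot.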 The conditions noted are these: higher = more signal.
The nature of assay [10]: binders of probe aHhip on microarray, primary screen, stem cell growth factor project, biochemical, small-molecule microarray, fluorescence 635/667 (AID 1087).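 Also: score merges spot fluorescence at 667nm with spot signal to noise ratio.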 The conditions noted are these: higher = more signal.
Assay [11] relates to PRMT1 (protein arginine N-methyltransferase 1). Description: small molecules binding arginine methyltransferase PRMT1 – biochemical, small-molecule microarray, 635 nm fluorescence, primary screen (AID 1088).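 Also: binding of Prmt1 protein to compounds spotted on small-molecule microarray slides.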 The conditions noted are these: higher = more signal.
The nature of assay [12]: growth effects on S. cerevisiae YJM789 – YJM789 clinical isolate, OD600, 24 h, basal, primary screen (AID 1089).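 Also: growth of clinical yeast isolate S. cerevisiae YJM 789 seeded 1000 cells per well; test concentration not given here.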 The conditions noted are these: higher = more signal, called active from +8 up or from −8 down.
Assay [13] in a line: S. pombe growth modifiers, basal conditions – strain 972, OD600, 24 h, no modulator, primary screen (AID 1090).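 Also: basal condition with compound alone and no growth modifier present; test concentration not given here.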 The conditions noted are these: S. pombe 972 growth, higher = more signal, called active from +8 up or from −8 down.
Assay [14] is described as follows: budding yeast growth modifiers under rapamycin – strain BY4716, OD600, 96 h, primary screen (AID 1091). Also: test concentration not given here. The conditions noted are these: S. cerevisiae BY4716 + rapamycin, higher = more signal, called active from +8 up or from −8 down.
For assay [15], the target named is Torsin-1A-interacting protein 2 (Homo sapiens) (UniProt Q8NFQ8). The assay is described as follows: small molecules binding lysate-expressed LULL1 – cell lysate, human LULL1 lysate, 635/667 nm fluorescence, primary screen (AID 1092).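 Also: probe is lysate of COS7 cells overexpressing human LULL1; score merges per-feature 667 nm fluorescence with signal-to-noise.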 The conditions noted are these: small-molecule microarray, hLULL1 lysate binding, 635 nm fluorescence; higher = more signal.
Assay [16] can be described thus: optical density change of DRC41 E. coli – strain DRC41, OD650, 24 h, E. coli filamentation project, primary screen (AID 1093).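 Also: MC1000 strain lacking acrAB efflux and sulA so SOS filamentation is blocked; test concentration not given here.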 The conditions noted are these: E. coli DRC41 growth, higher = more signal, called active from +8 up or from −8 down.
Assay [17] is described as follows: probe aLefty2 binding to arrayed compounds – biochemical, biotinylated probe, 635/667 nm fluorescence, primary screen (AID 1094).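 Also: score merges spot fluorescence near 667 nm with spot signal-to-noise ratio.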 The conditions noted are these: small-molecule microarray, higher = more signal.
Assay [18] concerns Noggin (protein binding on small-molecule microarray). The assay is described as follows: small molecules binding Noggin protein – biochemical, 635/667 nm fluorescence, primary screen (AID 1095).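 Also: score merges 667 nm feature fluorescence with signal to noise over triplicate slides.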 The conditions noted are these: 635 nm fluorescence, higher = more signal.
Assay [19] deals with Neurogenic locus notch homolog protein 3 (Homo sapiens) (UniProt Q9UM47). Description: small molecules binding NOTCH3 protein – biochemical, 635/667 nm fluorescence, primary screen (AID 1096). The conditions noted are these: small-molecule microarray, 635 nm fluorescence, higher = more signal.
The nature of assay [20]: probe aEGFR binding to arrayed compounds – biochemical, biotinylated probe, 635/667 nm fluorescence, primary screen (AID 1097).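 Also: probe is a biotinylated anti-EGFR antibody binding compounds printed on slides; score combines fluorescence near 667 nm and signal to noise of each spot.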 The conditions noted are these: small-molecule microarray, higher = more signal.

Chain of Neurogenic locus notch homolog protein 3 (Homo sapiens) (Q9UM47 whole entry, looked up): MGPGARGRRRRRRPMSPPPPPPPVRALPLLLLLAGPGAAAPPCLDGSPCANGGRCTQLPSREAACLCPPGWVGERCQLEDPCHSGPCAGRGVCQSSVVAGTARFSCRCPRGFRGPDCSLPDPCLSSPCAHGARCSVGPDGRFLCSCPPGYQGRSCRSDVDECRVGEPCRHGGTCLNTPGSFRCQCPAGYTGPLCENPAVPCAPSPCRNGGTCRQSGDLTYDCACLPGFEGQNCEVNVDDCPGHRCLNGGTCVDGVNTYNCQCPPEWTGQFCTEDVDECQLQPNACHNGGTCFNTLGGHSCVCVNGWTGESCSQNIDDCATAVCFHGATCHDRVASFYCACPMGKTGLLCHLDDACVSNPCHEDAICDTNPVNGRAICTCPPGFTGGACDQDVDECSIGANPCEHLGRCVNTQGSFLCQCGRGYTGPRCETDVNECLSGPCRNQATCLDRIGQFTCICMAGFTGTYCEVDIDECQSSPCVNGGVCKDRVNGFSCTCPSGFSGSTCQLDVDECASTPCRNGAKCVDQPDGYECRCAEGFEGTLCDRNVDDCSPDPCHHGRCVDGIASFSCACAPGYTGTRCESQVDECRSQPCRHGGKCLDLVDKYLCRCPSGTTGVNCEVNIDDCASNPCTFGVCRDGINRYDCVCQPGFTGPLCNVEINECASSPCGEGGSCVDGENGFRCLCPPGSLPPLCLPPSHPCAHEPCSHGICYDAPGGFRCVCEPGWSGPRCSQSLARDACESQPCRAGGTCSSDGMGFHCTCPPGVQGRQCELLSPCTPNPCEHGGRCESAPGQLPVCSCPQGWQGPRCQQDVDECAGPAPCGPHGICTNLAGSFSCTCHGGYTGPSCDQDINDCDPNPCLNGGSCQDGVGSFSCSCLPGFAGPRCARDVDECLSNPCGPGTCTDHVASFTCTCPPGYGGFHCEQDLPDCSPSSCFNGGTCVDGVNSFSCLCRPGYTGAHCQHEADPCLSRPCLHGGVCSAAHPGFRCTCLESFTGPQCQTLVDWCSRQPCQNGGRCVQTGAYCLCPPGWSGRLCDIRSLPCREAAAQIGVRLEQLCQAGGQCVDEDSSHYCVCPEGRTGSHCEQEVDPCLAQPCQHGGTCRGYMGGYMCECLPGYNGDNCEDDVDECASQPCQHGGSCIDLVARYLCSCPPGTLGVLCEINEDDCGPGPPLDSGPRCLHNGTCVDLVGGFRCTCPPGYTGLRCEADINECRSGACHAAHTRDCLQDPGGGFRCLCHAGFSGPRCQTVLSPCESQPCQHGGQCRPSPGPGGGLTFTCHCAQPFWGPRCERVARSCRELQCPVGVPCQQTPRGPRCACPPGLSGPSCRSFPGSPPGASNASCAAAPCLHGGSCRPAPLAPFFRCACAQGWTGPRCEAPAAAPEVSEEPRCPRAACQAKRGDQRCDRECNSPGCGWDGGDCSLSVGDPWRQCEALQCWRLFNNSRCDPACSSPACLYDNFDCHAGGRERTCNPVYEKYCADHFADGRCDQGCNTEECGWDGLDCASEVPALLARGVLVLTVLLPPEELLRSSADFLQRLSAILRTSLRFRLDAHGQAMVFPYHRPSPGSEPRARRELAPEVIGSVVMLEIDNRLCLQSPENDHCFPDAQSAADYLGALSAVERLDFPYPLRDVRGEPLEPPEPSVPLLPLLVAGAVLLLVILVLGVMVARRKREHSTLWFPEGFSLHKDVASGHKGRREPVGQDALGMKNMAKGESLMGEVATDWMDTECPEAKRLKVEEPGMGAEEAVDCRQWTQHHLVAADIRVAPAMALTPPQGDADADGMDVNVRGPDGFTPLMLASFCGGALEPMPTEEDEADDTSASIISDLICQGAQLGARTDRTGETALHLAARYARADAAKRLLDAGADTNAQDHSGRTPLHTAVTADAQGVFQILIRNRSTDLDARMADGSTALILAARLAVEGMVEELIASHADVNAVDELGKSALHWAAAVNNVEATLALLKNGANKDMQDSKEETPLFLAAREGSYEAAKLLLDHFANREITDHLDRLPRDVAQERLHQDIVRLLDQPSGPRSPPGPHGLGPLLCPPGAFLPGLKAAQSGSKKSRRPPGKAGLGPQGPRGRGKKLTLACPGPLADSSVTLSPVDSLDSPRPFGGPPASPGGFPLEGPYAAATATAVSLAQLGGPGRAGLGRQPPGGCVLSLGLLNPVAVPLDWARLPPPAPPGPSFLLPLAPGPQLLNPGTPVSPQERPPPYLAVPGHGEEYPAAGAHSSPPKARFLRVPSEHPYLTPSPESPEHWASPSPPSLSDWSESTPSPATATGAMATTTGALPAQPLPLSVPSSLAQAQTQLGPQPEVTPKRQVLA
Chain of Neurogenic locus notch homolog protein 2 (Homo sapiens) (Q04721 whole entry, looked up, canonical isoform): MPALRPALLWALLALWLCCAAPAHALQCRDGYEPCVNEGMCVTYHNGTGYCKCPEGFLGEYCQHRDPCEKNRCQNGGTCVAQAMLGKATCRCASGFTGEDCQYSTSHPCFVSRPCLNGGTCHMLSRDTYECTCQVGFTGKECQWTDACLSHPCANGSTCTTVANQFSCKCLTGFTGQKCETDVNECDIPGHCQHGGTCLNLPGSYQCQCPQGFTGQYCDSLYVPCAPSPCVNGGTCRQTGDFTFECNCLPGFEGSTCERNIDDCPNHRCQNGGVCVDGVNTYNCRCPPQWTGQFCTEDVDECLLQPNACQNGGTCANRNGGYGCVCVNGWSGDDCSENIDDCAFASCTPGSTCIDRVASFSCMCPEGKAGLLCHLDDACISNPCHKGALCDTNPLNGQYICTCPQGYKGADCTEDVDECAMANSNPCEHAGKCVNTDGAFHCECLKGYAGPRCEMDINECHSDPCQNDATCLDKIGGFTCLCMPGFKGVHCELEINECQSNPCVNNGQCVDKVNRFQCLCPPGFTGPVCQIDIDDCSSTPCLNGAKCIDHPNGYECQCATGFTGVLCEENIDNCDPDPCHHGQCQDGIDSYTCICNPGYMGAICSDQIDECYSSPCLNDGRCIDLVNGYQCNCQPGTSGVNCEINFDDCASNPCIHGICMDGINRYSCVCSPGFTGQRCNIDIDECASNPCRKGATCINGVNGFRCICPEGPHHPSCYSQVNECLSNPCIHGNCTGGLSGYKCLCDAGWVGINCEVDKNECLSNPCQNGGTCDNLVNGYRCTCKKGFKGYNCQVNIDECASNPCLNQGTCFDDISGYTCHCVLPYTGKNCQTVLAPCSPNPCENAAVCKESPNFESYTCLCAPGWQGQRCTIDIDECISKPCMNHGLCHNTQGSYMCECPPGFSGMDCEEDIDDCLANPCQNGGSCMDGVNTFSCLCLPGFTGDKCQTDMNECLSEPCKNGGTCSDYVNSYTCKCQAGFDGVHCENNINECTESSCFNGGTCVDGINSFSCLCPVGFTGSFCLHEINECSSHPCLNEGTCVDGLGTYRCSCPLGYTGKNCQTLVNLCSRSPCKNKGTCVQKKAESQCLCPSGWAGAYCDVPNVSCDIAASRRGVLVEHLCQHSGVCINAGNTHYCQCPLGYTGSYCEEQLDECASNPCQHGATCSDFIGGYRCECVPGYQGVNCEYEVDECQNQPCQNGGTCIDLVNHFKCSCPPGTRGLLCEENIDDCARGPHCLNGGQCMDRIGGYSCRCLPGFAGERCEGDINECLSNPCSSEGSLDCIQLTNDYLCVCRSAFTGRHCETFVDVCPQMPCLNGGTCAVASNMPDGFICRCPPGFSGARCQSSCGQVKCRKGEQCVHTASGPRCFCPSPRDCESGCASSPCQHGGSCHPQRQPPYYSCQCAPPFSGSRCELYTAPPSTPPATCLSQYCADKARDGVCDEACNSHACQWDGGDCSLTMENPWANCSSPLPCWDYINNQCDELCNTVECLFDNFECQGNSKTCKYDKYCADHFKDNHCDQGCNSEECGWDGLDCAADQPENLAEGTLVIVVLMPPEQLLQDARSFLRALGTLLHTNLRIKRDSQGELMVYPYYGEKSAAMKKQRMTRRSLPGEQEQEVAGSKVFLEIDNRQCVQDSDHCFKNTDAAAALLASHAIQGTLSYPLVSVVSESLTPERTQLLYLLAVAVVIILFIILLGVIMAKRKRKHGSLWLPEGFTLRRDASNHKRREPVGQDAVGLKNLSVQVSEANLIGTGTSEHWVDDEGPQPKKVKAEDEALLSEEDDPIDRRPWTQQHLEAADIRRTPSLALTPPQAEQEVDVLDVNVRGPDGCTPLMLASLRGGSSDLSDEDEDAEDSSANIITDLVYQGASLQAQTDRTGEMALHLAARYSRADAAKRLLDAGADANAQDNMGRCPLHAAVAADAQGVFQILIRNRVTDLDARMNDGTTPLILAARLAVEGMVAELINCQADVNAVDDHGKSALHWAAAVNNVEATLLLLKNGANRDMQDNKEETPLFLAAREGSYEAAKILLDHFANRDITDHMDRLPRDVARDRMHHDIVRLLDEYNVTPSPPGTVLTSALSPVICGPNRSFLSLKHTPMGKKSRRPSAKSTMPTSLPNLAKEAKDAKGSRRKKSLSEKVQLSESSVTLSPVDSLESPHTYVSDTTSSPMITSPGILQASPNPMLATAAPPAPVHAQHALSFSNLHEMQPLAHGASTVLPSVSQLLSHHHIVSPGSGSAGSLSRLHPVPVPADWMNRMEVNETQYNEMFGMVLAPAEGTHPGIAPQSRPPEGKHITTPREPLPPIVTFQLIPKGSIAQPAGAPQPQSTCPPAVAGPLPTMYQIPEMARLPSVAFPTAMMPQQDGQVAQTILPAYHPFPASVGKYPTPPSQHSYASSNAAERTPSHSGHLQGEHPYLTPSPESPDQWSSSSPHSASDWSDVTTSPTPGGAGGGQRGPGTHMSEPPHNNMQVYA

For `CN(C)CCCCCCNC(=O)[C@@H]1C[C@@H]2C(=O)N[C@@H](Cc3ccccc3)C(=O)N2[C@@H]1c1ccc(O)cc1`, the composite z-score in assay [1] worked out at 0.361; in assay [2], 1.57; in [3] it was 0.0127; in assay [4], 0.439; in assay [5], 0.644; in assay [6], 1.07. In addition, the composite z-score is 1.42 in assay [7]; 0.901 in assay [9]; -0.0196 in assay [10]; 1.53 in assay [11]; 2.84 in [15]; 0.195 in assay [17]. Also, the composite z-score was 1.8 in assay [18], 1.09 in assay [19] and 0.246 in [20]. In addition, the z-score in [8] is 3.06 (inactive); in assay [12], -0.18 (inactive); in assay [13], -0.899 (inactive); in assay [14] it was 0.0891 (inactive); in assay [16] it was -0.13 (inactive).

Take `CC(C)C(CO)N1C(=O)[C@@H]2C3C(=O)OCCC/C=C\[C@H]3OC23C=CCN(CCN2CCOCC2)C(=O)[C@@H]13` (stereo not given in full): the composite z-score in [1] was -0.364; in assay [2] it was -0.306; in [3], -0.116; in [4], -0.294; in assay [5] it was -0.853; in assay [6], -0.197. Moreover, the composite z-score is 0.366 in assay [7]; -0.139 in assay [9]; 0.0623 in [10]; 0.463 in assay [11]; -0.272 in [15]; -0.245 in assay [17]. The composite z-score was 0.0867 in assay [18], 0.0008 in assay [19] and -0.146 in assay [20]. Moreover, the z-score in [8] is 1.3 (inactive); in assay [12] it was 0.366 (inactive); in assay [13], -0.21 (inactive); in assay [14] it was 0.205 (inactive); in assay [16], -0.241 (inactive).

Turning to `CN1C=C(C(=O)OCCS(C)(=O)=O)C(C(=O)OCCS(C)(=O)=O)=CC(c2ccc(CO)cc2)=CC1C1CC1` (stereo not given), the composite z-score in assay [1] is -0.0965; in assay [2], 0.528; in [3] it was -0.0824; in assay [4] it was 0.0351; in assay [5], -0.0701; in [6] it was 1. For the same compound, the composite z-score in assay [7] is 1.27; in assay [9] it was -0.0993; in assay [10] it was -0.0994; in assay [11], 0.522; in assay [15] it was 1.33; in assay [17], -0.22. In addition, the composite z-score is 0.425 in [18], 0.415 in assay [19] and -0.103 in [20]. Besides, the z-score in assay [8] is 0.849 (inactive); in assay [12] it was 0.243 (inactive); in assay [13], -1.34 (inactive); in assay [14], 0.678 (inactive); in assay [16], 0.108 (inactive).

`C[N+](C)(C)CCCCNC(=O)[C@H]1C[C@H]2C(=O)N3CCC[C@H]3C(=O)N2[C@H]1c1cccc(OCCO)c1`: the composite z-score in assay [1] is 0.397; in assay [2], 0.442; in assay [3], -0.154; in assay [4] it was -0.194; in [5], -0.568; in [6], -0.235. Moreover, the composite z-score in assay [7] was determined as 0.807; in assay [9], 0.412; in assay [10], 0.0053; in [11], 0.0394; in assay [15], 0.889; in assay [17] it was 0.0459. Besides, the composite z-score was 1.52 in [18], 0.0378 in assay [19] and -0.185 in assay [20]. The z-score is 2.19 (inactive) in assay [8]; 0.573 (inactive) in assay [12]; -0.0177 (inactive) in [13]; -1.09 (inactive) in [14]; 0.51 (inactive) in assay [16].

`COCCCNC(=O)[C@@H]1c2ccccc2C(=O)N(Cc2ccccc2Cl)[C@H]1c1ccc(CO)cc1`: the composite z-score is 0.189 in assay [1]; -0.0402 in [2]; -0.117 in assay [3]; -0.247 in [4]; 0.161 in assay [5]; 0.379 in assay [6]. Also, the composite z-score was 1.48 in [7]; 0.465 in assay [9]; -0.0237 in assay [10]; 1.53 in [11]; 2.26 in [15]; -0.101 in assay [17]. The composite z-score was 0.522 in assay [18], 0.388 in assay [19] and -0.13 in [20]. Moreover, the z-score in assay [8] was -1.76 (inactive); in [12], -0.103 (inactive); in [13], -0.329 (inactive); in assay [14] it was -0.59 (inactive); in assay [16], 2.55 (inactive).
